Arbovirus anti – antivirals against arbovirus infection, primary screen, cell-based, full library, 10K replicate subset. AID 1251, 2008. arbovirus infection cell-based antiviral screen. inhibition, % at 10 µM. 0.37% of 200,000 active; in the data active = inhibition above about 30%
KCC2 mod – KCC2 cotransporter modulators, thallium flux, primary screen, cell-based, HEK293 KCC2, FluoZin-2 fluorescence, MLSMR; KCC2 cells, thallium flux FluoZin-2 fluorescence; B-score of Tl+ flux slope (higher = more flux/activation; lower = inhibition) at 10 µM; 2.2% of 190,000 active;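 active = thallium flux slope and its plate-corrected score both differing from the plate sample mean at a set confidence after two filtering rounds, in either direction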;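 also: slope of fluorescence scaled to starting intensity during 10 to 20 s after thallium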
Target sequence (Q9H2X9 whole entry, looked up): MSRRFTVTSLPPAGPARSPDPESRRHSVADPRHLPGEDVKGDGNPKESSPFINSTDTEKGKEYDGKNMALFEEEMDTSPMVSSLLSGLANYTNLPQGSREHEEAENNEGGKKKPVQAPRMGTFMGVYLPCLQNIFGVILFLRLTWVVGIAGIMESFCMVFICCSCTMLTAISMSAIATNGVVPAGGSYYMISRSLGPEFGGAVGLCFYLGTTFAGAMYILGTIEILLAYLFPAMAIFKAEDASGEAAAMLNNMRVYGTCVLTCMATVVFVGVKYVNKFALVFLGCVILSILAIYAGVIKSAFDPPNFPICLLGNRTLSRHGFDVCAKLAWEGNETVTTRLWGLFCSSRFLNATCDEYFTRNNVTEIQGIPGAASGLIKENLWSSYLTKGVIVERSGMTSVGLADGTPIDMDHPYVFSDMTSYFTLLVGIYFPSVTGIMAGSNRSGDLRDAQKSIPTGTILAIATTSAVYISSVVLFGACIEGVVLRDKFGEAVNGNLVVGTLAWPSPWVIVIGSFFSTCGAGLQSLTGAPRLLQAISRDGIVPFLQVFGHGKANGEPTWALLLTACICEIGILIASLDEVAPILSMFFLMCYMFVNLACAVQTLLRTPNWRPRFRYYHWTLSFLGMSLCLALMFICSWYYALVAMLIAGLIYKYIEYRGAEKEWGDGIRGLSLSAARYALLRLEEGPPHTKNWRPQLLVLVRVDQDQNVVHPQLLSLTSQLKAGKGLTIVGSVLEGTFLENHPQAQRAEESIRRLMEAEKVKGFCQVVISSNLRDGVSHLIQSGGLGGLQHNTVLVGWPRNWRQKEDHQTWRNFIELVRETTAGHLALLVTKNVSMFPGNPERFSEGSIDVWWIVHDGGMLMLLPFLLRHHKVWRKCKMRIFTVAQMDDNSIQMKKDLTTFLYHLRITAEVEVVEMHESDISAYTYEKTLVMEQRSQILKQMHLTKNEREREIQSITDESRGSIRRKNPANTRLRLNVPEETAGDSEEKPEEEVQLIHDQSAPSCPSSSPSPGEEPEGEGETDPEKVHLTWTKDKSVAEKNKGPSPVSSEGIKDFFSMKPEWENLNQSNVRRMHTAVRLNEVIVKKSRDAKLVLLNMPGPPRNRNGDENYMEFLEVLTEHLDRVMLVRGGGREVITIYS
ROMK primary – ROMK potassium channel modulators, primary screen, cell-based, thallium flux, MLSMR library | Tet-inducible ROMK, thallium flux fluorescence; actives lie on both sides | AID 1918, 2009 | ATP-sensitive inward rectifier potassium channel 1 (Homo sapiens), P48048 | B-score at 10 µM | 2% of 130,000 active;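 active = signal ratio slope over the read window, or its plate-corrected B-score, at least 3 SD from the plate mean, either direction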;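 also: B-score of the F/F0 ratio slope over 7 to 12 s after thallium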
HSV replic up – enhancers of HSV replication in host cells, fold increase, host cell viability; 0.005% of 220,000 active; maximum fold increase; HSV replication augmentation in cells; in the data active = maximum fold increase above about 1.5; inconclusive = no clear call, values can overlap the other calls; tested in PC3 cells
Measles CPE – compounds protecting cells from measles virus cytopathic effect, primary screen, measles RdRp inhibitor project, single point, MLSMR library, absorbance; Measles virus-infected cells, CPE protection; protection (pct of control), % at 4 µM; 1.5% of 140,000 active; in the data active = protection mostly above about 24%, no sharp cut-off; inactive = mostly below about 26%
KCC2 secondary – KCC2 modulators in sodium-free buffer, confirmation, cell-based, HEK293 KCC2, thallium flux, secondary assay; shares compounds with KCC2 mod; FluoZin2 fluorescence; stronger effect = higher value; normalised thallium flux (F/F0 slope) at 10 µM; 15% of 3,700 active; AID 1713, 2009;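 active = thallium flux slope above the same plate's solvent-only control mean plus 3 SD; inconclusive = the two replicate wells disagree; inactive = no significant difference from solvent-only control wells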
KCC2 bumet counter – thallium flux persisting under bumetanide in KCC2 cells, confirmation, counter-screen for KCC2 modulator project, cell-based, HEK293 KCC2, FluoZin2, secondary assay 3 | 49% of 3,700 active | shares compounds with KCC2 mod | HEK293-KCC2 + bumetanide/ouabain; stronger effect = higher value | normalized thallium flux at 10 µM;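 active = thallium entry rate above the same plate's blocked-transporter control wells by more than 3 SD; inconclusive = the two repeat wells disagree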;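 also: raw slope of fluorescence over initial fluorescence between 10 and 20 s after thallium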
KCC2 sec2 – KCC2 modulators without ouabain present, confirmation, cell-based, HEK293 KCC2, thallium flux, FluoZin2, secondary assay 2 | shares compounds with KCC2 mod | thallium flux FluoZin2 fluorescence; actives lie on both sides; F/F0 rise rate, 10–20 s post-thallium | normalized thallium flux at 10 µM | 23% of 3,700 active;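 active = thallium flux slope more than 3 SD above or below the plate's solvent-only control mean, mostly below; inconclusive = the two repeat wells disagreed; inactive = no significant shift from solvent-only controls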;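 also: raw slope with 0.1% DMSO as baseline and bumetanide as block control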
HEK counter1 – thallium flux modulation in parental HEK cells, confirmation, counter-screen for KCC2 modulator project, cell-based, counterscreen 1 | shares compounds with KCC2 mod | HEK293 parental cells, thallium flux FluoZin2, ouabain; baseline-ratio fluorescence slope, 10–20 s after thallium | thallium flux rate (normalised fluorescence) at 10 µM | 46% of 3,700 active;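 active = thallium flux rate significantly above the same plate's solvent-only control wells, beyond their mean plus 3 SD; inconclusive = the two replicate wells gave conflicting results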
KCC2 retest ouab – KCC2 inhibitors and activators, ouabain retest, confirmation, HEK-KCC2 cells | shares compounds with KCC2 mod | AID 1717, 2009 | 48% of 3,700 active | HEK293-KCC2, thallium flux FluoZin2 fluorescence; bidirectional: low = inhibitor, high = activator | raw Tl+ flux slope (below DMSO = inhibition, above = activation) at 10 µM;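 active = thallium flux slope beyond 3 SD from same-plate DMSO control mean in most replicates, usually higher, sometimes lower; inconclusive = repeat tests gave conflicting results; inactive = no significant difference from controls in most replicates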;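 also: slope of initial-normalized fluorescence between seconds 10 and 20 after thallium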
HEK293 Tl flux2 – native HEK Tl+ uptake effects, second counter-screen – HEK cells, counterscreen 2, counter-screen for KCC2 modulator project, confirmation. shares compounds with KCC2 mod. HEK293 parental, thallium flux FluoZin-2 fluorescence slope. thallium flux slope at 10 µM. 33% of 3,700 active. AID 1718, 2009;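 active = thallium flux slope above the same plate's solvent-control mean plus 3 SD in both duplicate wells; inconclusive = duplicate wells that disagreed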;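 also: run without ouabain in cells lacking the KCC2 cotransporter; slope of fluorescence scaled to its starting value between 10 and 20 s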
An asterisk follows results filed as active; i = inactive; u = inconclusive; x = no result given. The list is not random: actives were taken first. Their share in the collection is about 4%.

SMILES	Arbovirus anti	KCC2 mod	ROMK primary	HSV replic up	Measles CPE	KCC2 secondary	KCC2 bumet counter	KCC2 sec2	HEK counter1	KCC2 retest ouab	HEK293 Tl flux2
COc1ccc2c(c1)O[C@@H](c1cccc(C(F)(F)F)c1)[C@H](OC(=O)NCCc1ccc(OC)c(OC)c1)C2=O	-12	38*	0.45	x	3	0.0067	0.028*	u	0.029*	0.037*	0.022*
C/C(=N\NC(=S)NCc1ccccc1)c1ccc2ccccc2c1	3	6*	1.1	i	4	0.0085	0.019*	0.027	0.0085*	u	0.0093
N=C1C(c2nc3ccccc3s2)=C(O)CN1Cc1ccco1	-10	3.6*	x	i	17	0.0062	u	0.029	0.0075	0.018	0.011
Cc1ccnc(NC(=S)NC(=O)c2ccco2)c1	-8	7.5*	x	x	9	0.015*	0.057*	0.033	0.02*	0.046*	0.013*
Cc1ccccc1NCC(=O)N/N=C/c1ccc([N+](=O)[O-])cc1	3	-5.8*	-1.3	i	20	0.0075	0.0049	u	0.008	0.018	0.0099
CCC(=O)NC1(Cc2ccc(O)cc2)CCCCC1	2	0.75	-0.46	i	x	x	x	x	x	x	x
Cc1cccc(NC(=S)N/N=C2/CCCCc3ccccc32)c1	-5	7.9*	0.23	i	7	0.0086	0.036*	0.046*	0.042*	0.037*	0.024*
c1ccc2ncc(-n3cnnn3)cc2c1	-4	3*	0.013	i	38*	0.01	0.0066	0.036	0.0083	0.022	0.01
O=C(O)c1ccccc1NC(=S)NC(=O)c1sc2ccccc2c1Cl	13	-3.3	3.1	i	x	x	x	x	x	x	x
CC(C)/C(=N\NC(=O)Nc1ccccc1)c1ccccc1	24	0.013	x	i	20	x	x	x	x	x	x
CCN1CCC(CNCc2cn(-c3ccc(OC)cc3)nc2-c2ccccc2Cl)C1 (centres undefined)	-28	1.4	-3.2	i	x	x	x	x	x	x	x
S=C(Nc1ccccc1)c1nc2ccccc2s1	-6	9.7*	-0.27	i	2	0.0069	0.013*	0.032	0.013*	u	0.014*
Cc1ccc(CNC(=O)C(=O)Nc2nccs2)cc1	-2	0.81	-0.12	i	x	x	x	x	x	x	x
O=c1cc(CNc2ccc(Br)cc2)nc2sccn12	-11	-0.7	x	i	6	x	x	x	x	x	x
O=C(CSc1nnc(-c2ccccn2)n1Cc1ccco1)c1ccc(Cl)cc1	11	x	-0.23	i	6	0.0069	u	0.028	0.006*	0.016	0.01
CCOC(=O)N1CCN(C(=O)c2ccccc2NC(=O)COc2ccccc2C)CC1	0	-3.3*	x	x	19	0.0071	0.0049	0.025*	0.0082	0.018	0.01
Cc1cccc(NC(=S)N/N=C(\c2ccccc2)C(C)C)c1	0	33*	-0.14	i	x	0.0059	0.06*	0.05*	0.04*	0.055*	0.036*
CCCCCCc1cc2cc(S(=O)(=O)c3ccc(F)c(Cl)c3)c(=O)oc2cc1O	-8	0.59	x	i	13	x	x	x	x	x	x
O=C(Cn1c(-c2ccccc2)noc1=O)Nc1ccc(N2CCCCCC2)cc1	-13	x	0.56	i	9	0.0078	0.006	0.031	0.0076	0.016*	0.011
Cc1c(C(=O)NCCCN2CCOCC2)oc2c1C1(CCC2)SCCS1	-2	0.4	0.082	i	6	x	x	x	x	x	x
O=C1CCN(C(=O)c2ccc(Cl)cc2)N1	11	-3.3*	0.39	i	x	0.01	0.006	0.032	0.0081	0.019	0.011
COn1c(SC2CCCCC2)nc2ccccc2c1=O	14	2.6*	-1.1	i	0	u	0.014*	0.027	0.012*	u	0.0099
Clc1ncnc2scc(-c3ccccc3)c12	0	0.5	x	i	10	x	x	x	x	x	x
Cc1cc(Cl)cc(Br)c1OCCCN1C(=O)NC(C)(C)C1=O	3	x	x	i	0	x	x	x	x	x	x
CCOC(=O)C1CCCN(C(=O)c2sc3nc(C)nc(N(CC)CC)c3c2C)C1 (centres undefined)	-1	-0.73	x	i	19	x	x	x	x	x	x
SMILES	Arbovirus anti	KCC2 mod	ROMK primary	HSV replic up	Measles CPE	KCC2 secondary	KCC2 bumet counter	KCC2 sec2	HEK counter1	KCC2 retest ouab	HEK293 Tl flux2
O=C(CN1CCCCC1)Nc1cccc(Oc2ccccc2)c1	-2	0.42	-2.2	i	13	x	x	x	x	x	x
CN(C)N1C(N)=C(C#N)C(c2cccs2)C2=C1CC(C)(C)CC2=O (centres undefined)	1	-0.19	0.17	i	x	x	x	x	x	x	x
O=C(CCl)Nc1ccccc1C(=O)NCc1ccccc1	17	0.15	0.0012	i	x	x	x	x	x	x	x
CC(C)(C)C(=O)NC(=S)N1CCc2ccccc21	-13	22*	x	i	x	0.024*	0.1*	0.052*	u	0.066*	0.037*
Cc1ccc(NC(=O)C(=O)NNC(=O)c2ccccc2C)cc1Cl	-4	46*	x	x	7	0.048*	0.11*	0.052*	u	0.087*	0.043*
O=C(c1ccc(Cl)cc1)N1CCC(O)(CSc2ccc(Cl)cc2Cl)CC1	-41	0.02	x	i	1	x	x	x	x	x	x
Cc1cc(-c2nnc(CSc3nnc(NC(=O)c4ccc(C(C)(C)C)cc4)s3)o2)ccc1[N+](=O)[O-]	x	-0.83	-0.55	i	x	x	x	x	x	x	x
CCOc1ncccc1C(=O)OCC(=O)c1ccc[nH]1	4	-4.1*	0.26	i	5	0.01	0.0069	0.033	0.0043	0.021	0.012
Cc1cc(C)n(CC(=O)O)c(=O)c1[N+](=O)[O-]	4	-0.089	0.027	i	x	x	x	x	x	x	x
CC1(C)CC(=O)C2=C(C1)NC1=C(C(=O)c3ccccc31)C2c1cc([N+](=O)[O-])ccc1O (centres undefined)	x	-0.2	x	i	x	x	x	x	x	x	x

Assay outcomes as filed in PubChem BioAssay.
